The values below come from the antibiotic and cytotoxicity screens of Wong et al. (2023).

Screen size: about 39,000 compounds; about 1,500 (3.8%) were called active. The entries come from a sample that favours actives as a whole.

The test relates to HSkMC (human skeletal muscle cells). Description: cytotoxicity call (relative viability < 0.9). The settings on record: 10 µM.
As for `Cc1cc(C2=NO[C@](c3cc(Cl)cc(Cl)c3)(C(F)(F)F)C2)ccc1C(=O)NCC(=O)NCC(F)(F)F`, the cytotoxicity call was “active”.
Consider `Cc1ccc(N2CCO[C@@H]3CNCC[C@H]3C2)nn1`, for which the cytotoxicity call was “inactive”.
To `C=C(C)[C@@H]1CCC(C)=C[C@H]1c1c(O)cc(CCCCC)cc1O` belongs “active”; to `CC(C)C[C@@H](NC(=O)[C@H](Cc1ccccc1)NC(=O)CNC(=O)[C@@H](C)NC(=O)[C@@H](N)Cc1ccc(O)cc1)C(=O)O`, “inactive”.
With `Cc1ncc(CNC(=O)N(CCCl)N=O)c(N)n1.Cl`, the cytotoxicity call was “inactive”.
With `Cn1cc(N2C[C@@H]3CN(CCO)C[C@@H]3C2=O)cn1`, the cytotoxicity call was “inactive”.
Take `Cc1nnc(N2CCC[C@]3(CNCCO3)C2)o1`: the cytotoxicity call was “inactive”.
As for `NC1N[C@H]2CCCC[C@@H]2N1`, the cytotoxicity call is “inactive”.
Turning to `Cc1cc2c(C(C)C)c(O)c(O)c(C=O)c2c(O)c1-c1c(C)cc2c(C(C)C)c(O)c(O)c(C=O)c2c1O` [listing 2 of 2 here], the cytotoxicity call was “inactive”.
To `COc1cccc(-c2ccc3c(CCN)c[nH]c3c2)c1` belongs “inactive”; to `N[C@@H](c1ccccc1)[C@H](O)c1ccccc1`, “inactive”.
With `Cc1cccc2[nH]c(CCN)nc12`, the cytotoxicity call was “inactive”.
The result for `CCC1(c2ccccc2)C(=O)NC(=O)NC1=O` reads “inactive”; that for `CC(=O)O.Cc1cc2c(C(C)C)c(O)c(O)c(C=O)c2c(O)c1-c1c(C)cc2c(C(C)C)c(O)c(O)c(C=O)c2c1O`, “inactive”.
Turning to `Cc1cc([C@@H](C#N)c2ccc(Cl)cc2)c(Cl)cc1NC(=O)c1cc(I)cc(I)c1O`, the cytotoxicity call is “active”.
For the compound `COCC(=O)N1C[C@@H]2c3ccccc3CN[C@@H]2C1`, the cytotoxicity call is “inactive”.
To `COc1ccccc1C1(N)CC1` belongs “inactive”.
The result for `CCC1(C2OC(C3OC(O)(CO)C(C)CC3C)CC2C)CCC(C2(C)CCC3(CC(O)C(C)C(C(C)C(OC)C(C)C(=O)[O-])O3)O2)O1.[Na+]` (configuration not stated) reads “inactive”; that for `CNc1ccc2oc(C[C@H]3O[C@@]4(CC[C@H]3C)O[C@H]([C@H](C)C(=O)c3ccc[nH]3)[C@H](C)C[C@H]4C)nc2c1C(=O)O`, “active”; that for `C1C[C@@H]2C[C@@H]2N1`, “inactive”.
For `COC(=O)[C@@]1(Cc2ccccc2CN=[N+]=[N-])N=C(c2ccc(OCCCO)cc2)O[C@H]1c1ccccc1N=[N+]=[N-]`, the cytotoxicity call was “inactive”.
As to `C1COC2(CCNCC2)OC1`, the cytotoxicity call was “inactive”.
Turning to `CNCc1cccnc1`, the cytotoxicity call is “inactive”.
As for `NCc1cc(=O)[nH]o1`, the cytotoxicity call is “inactive”.
As to `COCC(=O)N1[C@@H]2c3ccc(C4=CCCC4)c(=O)n3C[C@H]1[C@H](CO)[C@H]2C(=O)OC`, the cytotoxicity call is “inactive”.
To `O=C1C[C@@H](c2ccncc2)C2(CCNCC2)N1` belongs “inactive”; to `CC(=O)NCCSS(C)(=O)=O.CN(C)c1ccc2c(-c3ccccc3C(=O)O)c3ccc(N(C)C)cc3[o+]c2c1`, “inactive”; to `Cc1ccc(C2(CN)CCCCC2)cc1`, “inactive”.
Regarding `CC[n+]1c(-c2ccccc2)c2cc(N)ccc2c2ccc(N)cc21.[Br-]`, the cytotoxicity call is “inactive”.
In the case of `CC(=O)Nc1ccc(Cl)cc1C`, the cytotoxicity call is “inactive”.
On to `CC1(C)C(=O)C=CC2(C)C1=C(O)C(=O)C1(C)C2CCC2(C)C(c3ccoc3)CC3OC321` (configuration not stated), for which the cytotoxicity call is “active”.
On to `O=C(NC(=O)c1c(F)cccc1F)Nc1cc(Cl)c(OC(F)(F)[C@@H](F)C(F)(F)F)cc1Cl`, for which the cytotoxicity call is “active”.
The result for `C[C@H]1C[C@H]2CNCC[C@@H]2O1` reads “inactive”; that for `NC(=O)c1cn([C@@H]2O[C@H](CO)[C@@H](O)[C@H]2O)c2ncnc(N)c12`, “inactive”.
In the case of `CNc1ccccc1C(=O)O`, the cytotoxicity call was “inactive”.
With `CC(C)c1ccc2[nH]c(=O)c(CCN)cc2c1`, the cytotoxicity call was “inactive”.
Consider `COC(=O)[C@@H]1[C@@H](CO)[C@@H]2Cn3c(ccc(C4=CCCC4)c3=O)[C@H]1N2S(=O)(=O)c1cn(C)cn1`, for which the cytotoxicity call was “inactive”.
To `COc1c2c(cc3c1OCO3)CC[N+](C)=C2.[Cl-]` belongs “inactive”; to `CC1CC(C)C(=O)C(C(O)CC2CC(=O)NC(=O)C2)C1` (configuration not stated), “inactive”; to `O=[N+]([O-])C(Br)(CO)CO` [listing 1 of 2 here], “active”.
For the compound `Cc1ccc(OC(=O)N(C)C[C@H]2OCc3ccccc3-c3c(n(C)c4ccccc34)C(=O)N([C@H](C)CO)C[C@@H]2C)cc1`, the cytotoxicity call was “active”.
For `NCc1[nH]nc2cc(F)ccc12`, the cytotoxicity call was “inactive”.
To `COc1ccc(OC(=O)N(C)C[C@H]2OCc3ccccc3-c3c(n(C)c4ccccc34)C(=O)N([C@H](C)CO)C[C@@H]2C)cc1` belongs “inactive”.
On to `O=C(O)CC[C@@H](CP(=O)(O)O)C(=O)O`, for which the cytotoxicity call is “inactive”.
For `COC(=O)[C@]1(Cc2ccccc2N=[N+]=[N-])N=C(c2ccc(OCCCO)cc2)O[C@@H]1c1ccccc1N=[N+]=[N-]`, the cytotoxicity call is “active”.
As for `C[C@H](CO)N1C[C@H](C)[C@@H](CN(C)C(=O)Oc2ccc3ccccc3c2)OCc2cnnn2CCCC1=O`, the cytotoxicity call is “inactive”.
As for `Cc1cc2c(C(C)C)c(O)c(O)c(C=O)c2c(O)c1-c1c(C)cc2c(C(C)C)c(O)c(O)c(C=O)c2c1O` [listing 1 of 2 here], the cytotoxicity call was “active”.
For `C[C@H]1CN([C@@H](C)CO)C(=O)CCCn2cc(nn2)CO[C@H]1CN(C)C(=O)Oc1ccc2ccccc2c1`, the cytotoxicity call was “inactive”.
For `CC(CO)NC(=O)C1C=C2c3cccc4[nH]cc(c34)CC2N(C)C1.O=C(O)C=CC(=O)O` (configuration not stated), the cytotoxicity call was “inactive”.
As to `CN1C(=O)[C@]23CC4=CC=C[C@H](O)[C@H]4N2C(=O)[C@@]1(CO)SS3`, the cytotoxicity call was “active”.
To `CCC(N)C(O)c1ccc(O)c(O)c1.Cl` (configuration not stated) belongs “inactive”; to `CC1OC(OC2CCC3(C=O)C4CCC5(C)C(C6=CC(=O)OC6)CCC5(O)C4CCC3(O)C2)C(O)C(O)C1O` (configuration not stated), “active”; to `COC(=O)[C@]1(Cc2ccccc2CN=[N+]=[N-])N=C(c2ccc(OCCCO)cc2)O[C@@H]1c1ccccc1N=[N+]=[N-]`, “inactive”.
With `O=[N+]([O-])C(Br)(CO)CO` [listing 2 of 2 here], the cytotoxicity call was “active”.
To `COC(=O)[C@]1(Cc2ccccc2N=[N+]=[N-])N=C(c2ccc(OCCCO)cc2)O[C@@H]1c1ccccc1CN=[N+]=[N-]` belongs “inactive”.
As for `NCCc1ccc(O)cc1` [listing 2 of 2 here], the cytotoxicity call was “inactive”.
Turning to `C[C@@H]1CN([C@H](C)CO)C(=O)CCCn2nncc2CO[C@@H]1CN(C)C(=O)Oc1cccc2ccccc12`, the cytotoxicity call is “inactive”.
As for `CC12CC(=O)C3C(CCC4=CC(=O)CCC43C)C1CCC2=O` (configuration not stated), the cytotoxicity call was “inactive”.
As for `CC(C)(CN)CNc1ccc([N+](=O)[O-])c2cccnc12`, the cytotoxicity call was “inactive”.
In the case of `CC1=C2C(=COC(C)C2C)C(O)=C(C(=O)O)C1=O` (configuration not stated), the cytotoxicity call is “inactive”.
As to `CC(=O)CC1CCCCN1.Cl` (configuration not stated), the cytotoxicity call was “inactive”.
In the case of `CCCCCCCCCCCCCCCC[n+]1ccccc1`, the cytotoxicity call is “active”.
As for `Cc1ccc(OC(=O)N(C)C[C@@H]2OCc3ccccc3-c3c(n(C)c4ccccc34)C(=O)N([C@@H](C)CO)C[C@H]2C)cc1`, the cytotoxicity call is “inactive”.
Turning to `CC(=O)[O][Hg][c]1ccccc1`, the cytotoxicity call is “active”.
With `COC(=O)C[C@H]1CC[C@H]2NC[C@H](O)COC[C@@H]2O1`, the cytotoxicity call was “inactive”.
As to `COC(=O)C[C@H]1CC[C@@H]2NC[C@@H](O)COC[C@H]2O1`, the cytotoxicity call was “inactive”.
For `CC[C@@H](N)[C@@H](O)c1ccc(O)c(O)c1`, the cytotoxicity call is “active”.
To `CN1CCOCC12CCN(c1ncccn1)CC2` belongs “inactive”; to `COC(N)=O`, “inactive”.
With `O=c1cccc2n1CC1CNCC2C1` (configuration not stated), the cytotoxicity call is “inactive”.
In the case of `Cn1cc([C@@H](O)c2ccccc2)[n+](C)c1`, the cytotoxicity call is “inactive”.
On to `O=[N+]([O-])c1cc([As](=O)(O)O)ccc1O`, for which the cytotoxicity call is “inactive”.
As to `CC(C)CC(CN)CC(=O)O` (configuration not stated), the cytotoxicity call is “inactive”.
On to `CN1[C@@H](CO)[C@@H]2c3ccccc3NC[C@@H]21`, for which the cytotoxicity call is “inactive”.
The result for `Cc1nc2c(=O)n(C)c(=O)nc-2n(C)n1` reads “active”.
As to `NCCc1ccc(O)cc1` [listing 1 of 2 here], the cytotoxicity call is “inactive”.
For the compound `NC(=O)CN1CC[C@@H](NC(=O)[C@@H]2CCCN2)C1=O`, the cytotoxicity call is “inactive”.
For the compound `CC(C)=CCCC1(C)C=Cc2c(O)c3c(c(CC=C(C)C)c2O1)OC12C(=CC4CC1C(C)(C)OC2(CC=C(C)C(=O)O)C4=O)C3=O` (configuration not stated), the cytotoxicity call is “active”.
To `Cc1nc([N+](=O)[O-])c(N2CCNCC2)[nH]1` belongs “inactive”; to `O=C1CCN(C(=O)C2CCC2)CC1`, “inactive”; to `FCCN1C[C@H]2CCN[C@H]2C1`, “inactive”.
On to `COc1cc(CCN)ccc1O`, for which the cytotoxicity call is “inactive”.
Turning to `Cl.c1cncc(C2CCCCN2)c1` (configuration not stated), the cytotoxicity call is “inactive”.
With `c1ccc2c(c1)sc1ccccc12`, the cytotoxicity call is “active”.
`CC(=O)OC1CC(OC2C(O)CC(OC3C(O)CC(OC4CCC5(C)C(CCC6C5CC(O)C5(C)C(C7=CC(=O)OC7)CCC65O)C4)OC3C)OC2C)OC(C)C1OC1OC(CO)C(O)C(O)C1O` (configuration not stated): the cytotoxicity call was “active”.
In the case of `O=c1[nH]c2ccccc2n1C1CCN(CCCC(c2ccc(F)cc2)c2ccc(F)cc2)CC1`, the cytotoxicity call is “active”.
To `CCCCOC(=O)c1ccccc1C(=O)OCCCC` belongs “inactive”.
